Compound activity as filed in PubChem.
This is a sample that favours compounds with a hit; in the whole collection about 2.3% have one here.
KDM4E inh = JMJD2E (human) inhibition | B2RXH2 | JMJD2E catalytic domain, FDH-coupled NADH fluorescence (FDH is formaldehyde dehydrogenase) | Potency, µM (series often up to 57.1 µM), without a hit: at the highest dose activity change, negative = inhibition, actives largely listed as inhibitors | actives 1.6% (n = 230,000) | AID 2147; active = well fitted inhibition curve with a large enough effect, not every such curve was filed as active; inconclusive = small, poorly fitted or top-dose-only effect, or another doubt; inactive = no such curve, though single readings can be large or run the other way;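 also: potency is read from the fitted curve at half-maximal effect; 0% = wells with enzyme and -100% = buffer wells without enzyme; nearly all actives have a fitted effect of over 50% in size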
Target sequence (B2RXH2 1-337 limits assumed): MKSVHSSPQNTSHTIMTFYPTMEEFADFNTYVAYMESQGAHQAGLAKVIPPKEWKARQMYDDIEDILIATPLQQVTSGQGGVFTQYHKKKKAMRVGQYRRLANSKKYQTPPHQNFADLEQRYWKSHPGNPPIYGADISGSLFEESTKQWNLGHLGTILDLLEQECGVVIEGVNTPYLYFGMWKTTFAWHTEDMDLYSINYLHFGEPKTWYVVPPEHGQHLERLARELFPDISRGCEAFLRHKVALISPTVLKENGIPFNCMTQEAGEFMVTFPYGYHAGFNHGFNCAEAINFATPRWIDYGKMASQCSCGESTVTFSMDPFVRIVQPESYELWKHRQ
RGS12 GoLoco inh = blocks human Gai1 binding to RGS12 GoLoco peptide, red readout; P63096; Gai1:RGS12 GoLoco peptide FP, rhodamine, 10 min; Potency, µM (top dose mostly 61.6 µM), without a hit: at the top dose activity, negative = inhibition, usual class: inhibitors; actives 0.44% (n = 230,000); active = well fitted inhibition curve with a large enough effect, not every such curve was filed as active; inactive = no such curve, though single readings can be large or run the other way; also: potency is read from the fitted curve at half-maximal effect; % is scaled to controls: 0 for no effect and ±100 for the full control effect; nearly all actives have a fitted effect of over 30% in size
HTT cytoprotect = protects HTT-Q103 PC12 cells, measured by ATP | actives 0.14% (n = 230,000) | Potency, µM (top dose mostly 56.4 µM), for inactives: cytoprotection (ATP increase), actives largely listed as activators | PC12 HTT-Q103 induced, cytoprotection, ATP luminescence, 40 h; also: potency is read from the fitted curve at half-maximal effect; % of control where 0% means no effect; nearly all actives have a fitted effect of over 45% in size
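Huntington model: PC12 line, ecdysone-inducible HTTQ103 exon1–GFP, tebufenozide 100 nM. Test articles in a dose series. Endpoint luminescence from cellular ATP.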
VDR inhibitor = vitamin D3 receptor (human) inhibition; P11473; VDR-SRC2-3 peptide fluorescence polarization, 2 h; Potency, µM, for inactives: max response, negative = inhibition, most hits filed as inhibitors; actives 0.93% (n = 400,000); also: potency is read from the fitted curve at half-maximal effect; % is scaled to controls: 0 for no effect and ±100 for the full control effect
Target sequence (P11473 whole entry, looked up): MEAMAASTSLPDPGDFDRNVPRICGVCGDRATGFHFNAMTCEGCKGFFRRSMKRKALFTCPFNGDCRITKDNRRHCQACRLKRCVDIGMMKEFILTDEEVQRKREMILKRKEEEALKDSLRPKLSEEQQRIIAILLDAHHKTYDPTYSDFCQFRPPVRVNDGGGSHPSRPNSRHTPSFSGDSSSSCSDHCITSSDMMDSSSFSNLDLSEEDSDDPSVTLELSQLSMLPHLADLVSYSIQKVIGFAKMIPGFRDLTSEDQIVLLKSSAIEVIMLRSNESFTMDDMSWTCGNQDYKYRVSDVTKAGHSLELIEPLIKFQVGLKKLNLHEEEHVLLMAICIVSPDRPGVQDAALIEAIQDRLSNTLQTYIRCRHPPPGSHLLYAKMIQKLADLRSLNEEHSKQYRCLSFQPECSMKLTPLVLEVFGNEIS
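The screen uses fluorescence polarization to detect compounds that interfere with recruitment of the SRC2-3 coactivator peptide to VDR; plates are read after 2 h at room temperature.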
Coupling enz = coupling enzyme interference in Giardia aldolase counter-screen. coupling enzyme system counterscreen, AmpLite Red fluorescence. activity change, negative = inhibition, % at 58.2 µM, hits read low. actives 0.67% (n = 290,000). AID 2472; in the data active = activity change below about -30%; also: % is scaled to controls: 0 for no effect and ±100 for the full control effect
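Counterscreen lacking aldolase: glyceraldehyde-3-phosphate coupling-enzyme reagent preincubated 10 min at RT with compound (at 57.5 uM final), then substrate/coupling system with AmpLite Red added; fluorescence read at 525/598 nm after 20 min RT.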
HttQ103 aggreg = reduces HttQ103-GFP aggregates in PC12 cells; PC12 HttQ103-GFP aggregates, Acumen cytometry, 40 h; Potency, µM (top dose mostly 46.1 µM), for inactives: at the highest dose activity change, negative = inhibition, hits mostly inhibitors; actives 1.1% (n = 220,000); AID 1688; also: potency is read from the fitted curve at half-maximal effect; % is scaled to controls: 0 for no effect and ±100 for the full control effect; nearly all actives have a fitted effect of over 60% in size
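Read-out: GFP aggregate count by laser scanning cytometer (488 nm excitation, 500-530 nm emission, 1–25 µm objects >6 SD above background). Cells: PC12, inducible HTTex1-Q103-GFP, 100 nM tebufenozide; compounds titrated.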
* = called active by the depositor; ? = inconclusive; · = no result given; ! = repeats disagree; [ ] = dose if it differs, or a comment. Unless noted, calls follow the shape of the dose curve; as a rule, active = well fitted curve in the direction sought with a large enough effect; inconclusive = small, poorly fitted or top-dose-only effect, or another doubt; inactive = no such curve, though single readings can be large; an effect the other way counts as inactive or inconclusive.

SMILES	KDM4E inh	RGS12 GoLoco inh	HTT cytoprotect	VDR inhibitor	Coupling enz	HttQ103 aggreg
CCn1c(C)[n+](CCOC(C)=O)c2cc(Cl)c(Cl)cc21	16µM*	9%	-2%[10 µM]	-9%	4	10%[9.22 µM]
COc1cccc(C2=Nn3c(nnc3-c3cccc(OC)c3)SC2)c1	·	·	·	·	0	·
CCc1ccc(NC(=S)Nc2cccc3cnccc23)cc1	?	20%	-28%	?	-49*	-27%
CCOCCCn1cc(C(=O)c2cc(Br)ccc2O)cc(C#N)c1=O	?	94%	-120%	-9%	3	?
COc1ccc(-c2noc(N3CCC(C(=O)N(C)c4ccccc4)CC3)n2)cc1	·	·	·	-19%	1	·
CC(C)(C)c1nc2cc(Cl)c([N+](=O)[O-])cc2o1	-4%	-4%	33%[10 µM]	79µM*	-2	25%[9.22 µM]
Cc1noc(C)c1-c1nccc(Nc2ccc(F)cc2)n1	·	-7%	-41%	3%	1	·
COc1ccc(NC(=S)NC(NC(=O)CCl)C(Cl)(Cl)Cl)c([N+](=O)[O-])c1 (stereo unspecified)	-9%	-8%	7%[10 µM]	89µM*	3	4%[9.22 µM]
CCOc1ccccc1CNS(=O)(=O)c1ccc2[nH]c(=O)sc2c1	3%	6%	-10%	13%	0	13µM*
COC(=O)c1ccc(C(=O)NC2CCCc3c2cnn3-c2cc(F)cc(F)c2)nc1 (stereo unspecified)	·	·	·	-13%	-3	·
O=C(O)c1ccc(C(=O)C(=O)c2ccccc2)cc1	7%	13%	-8%[10 µM]	-10%	17	-3%[9.22 µM]
Cc1ccc(C(=O)NCCNC(=O)c2cccnc2)cc1	·	·	·	3%	2	·
O=C(CON=C1c2ccccc2-c2ccccc21)NC12CC3CC(CC(C3)C1)C2	?	4%	-6%[10 µM]	6%	2	11µM*
O=C1/C(=C\c2ccco2)SC(=S)N1C1CCS(=O)(=O)C1 (stereo unspecified)	28µM*	24%	6%[10 µM]	12%	-13	6%[9.22 µM]
Cc1ccccc1OCCn1c(S(=O)(=O)O)nc2c(N)ncnc21	·	·	·	-17%	8	·
CC(=O)c1ccc(N(C)C)c2c(N(C)C)cccc12	-7%	-15%	26%	6%	-55*	-5%
Cc1ccc2cccc(Oc3ccc([N+](=O)[O-])cc3[N+](=O)[O-])c2n1	-10%	2%	·	-2%	-29	-2%
Cc1[nH]c(=O)c(C#N)c(C)c1Cl	?	11%	8%[10 µM]	-10%	0	-3%[9.22 µM]
Cc1ccc(-n2c(-c3ccc(Br)cc3)c[n+]3c2CCc2ccc4cccnc4c2-3)cc1	?	15%	-111%	21%	·	1.8µM*
C=CCN1C=C2C(=O)C(C)(OC(=O)C3CCCC3)C(=O)C=C2C=C1c1ccsc1 (stereo unspecified)	?	2%[14.2 µM]	-19%[10 µM]	0%	-9	-9%[9.22 µM]
CNC(=S)NNc1ccccc1[N+](=O)[O-]	5%	-5%	-42%	71µM*	-1	-9%
CCc1oc2ccccc2c1C(=O)c1cc(I)c(O)c(I)c1	·	-2%	28%	32µM*	·	12%
COc1cc(/C=N/Nc2ccc3ccccc3c2)ccc1OC(=O)c1ccco1	20µM*	12%	-8%[10 µM]	16%	-1	?
COc1ccc(-n2c(C)c(C(C)=O)c3cc(O)ccc32)cc1	3%	89%	-10%[10 µM]	-5%	0	0.32µM*
Cc1c(Cl)cccc1Nc1ccccc1C(=O)O	-4%	28µM*!	?	45µM*!	8	4%
SMILES	KDM4E inh	RGS12 GoLoco inh	HTT cytoprotect	VDR inhibitor	Coupling enz	HttQ103 aggreg
CC(C)C[C@H](NC(=O)[C@H](CO)NC(=O)[C@@H]1CCCN1C(=O)[C@H](Cc1ccc(O)cc1)NC(=O)[C@H](CC(C)C)NC(=O)[C@H](CC(C)C)NC(=O)[C@@H]1CCCN1C(=O)[C@@H](NC(=O)[C@H](CO)NC(=O)[C@H](CO)NC(=O)[C@H](CO)NC(=O)[C@H](CO)NC(=O)[C@@H]1CCCN1C(=O)[C@@H](NC(=O)[C@@H](N)CO)C(C)C)[C@@H](C)O)C(=O)N[C@@H](C)C(=O)N[C@@H](CC(C)C)C(=O)N1CCC[C@H]1C(=O)N[C@@H](C)C(=O)N1CCC[C@H]1C(=O)O	·	·	·	-2%	2	·
COc1ccc(Br)cc1CNC(=O)c1ccc2nc(C(C)C)oc2c1	·	·	·	5%	·	·
NC(=O)CC[C@H](NC(=O)c1ccc(F)cc1)C(=O)OCC(=O)Nc1c(F)c(F)c(F)c(F)c1F	5%	9%	-4%[0.074 µM]	0%	-1	7%
COc1ccc2c(C)c(CCC(=O)NCCc3ccccc3)c(=O)oc2c1	·	·	·	9%	·	·
COc1ccc(N2C(=O)CSC2c2ccc([N+](=O)[O-])cc2)cc1 (stereo unspecified)	·	·	·	4%	1	·
CN(C)/C(=N\S(=O)(=O)c1ccc(Cl)cc1)c1ccc(F)cc1	·	·	·	24%	6	·
COc1cc(N/N=C/c2ccccc2O)ncn1	25µM*	35%	34%[10 µM]	-18%	-1	?
O=C(NN=c1c(=O)c2ccccc2c1=O)c1ccccc1	-6%	13%	8%	-32%	-43*	6%
Cc1nc(SCC(=O)c2cccc([N+](=O)[O-])c2)n[nH]1	-4%	0%	11%[10 µM]	25µM*	4	?
C=C(CN(C)C)C(=O)c1ccc(OC2OC(COC(C)=O)C(OC(C)=O)C(OC(C)=O)C2OC(C)=O)cc1 (stereo unspecified)	·	·	·	40µM*	·	·
O=c1[nH]c(Nc2ccc(F)cc2)cc2ccccc12	?	-20%	-10%	-13%	-34*	29%
CCc1c(C)nc2ncnn2c1NCCc1ccccc1	-2%	6%	-37%	-4%	2	10µM*
O=C1C2C3C=CC(CC3)C2C(=O)N1/N=C/c1ccc(O)c(O)c1 (stereo unspecified)	16µM*	-15%	9%[10 µM]	-1%	2	?
O=c1[nH]nc(CNc2ccc(O)cc2)c2ccccc12	?	-29%	-9%	?	-49*	?
CCOc1ccc(C(c2c(O)nc(SC)n(C)c2=O)c2c(O)nc(SC)n(C)c2=O)cc1	-3%	-12%	-2%	40µM*	8	9%
O=C(O)Cc1ccc(Oc2ncc(C(F)(F)F)cc2Cl)cc1	-1%	-5%	-2%	12%	10	23%
CCCCC(=O)Nc1sc(C(=O)N(CC)CC)c(C)c1C(=O)OC	1%	-5%	1%[10 µM]	22µM*	0	5%
COc1ccc(C(=O)CCN2CCCCCC2)cc1	-3%	1%	-40%	28µM*	1	?
Cc1cc(=O)n(Cc2ccccc2)c(O)c1C#N	·	·	·	-11%	-4	·
CN(C)CCCN(C(=O)c1ccc2c(c1)CCCC2)c1nc2c(F)cccc2s1	4%	-15%	5%[1.9 µM]	-17%	-37*	3%
CN1/C(=C\C=C2/C(=O)Oc3ccccc3C2=O)C(C)(C)c2ccccc21	1%	-186%	·	-10%	2	7.9µM*
